This is one part of a sample in which hits are shown more often than they occur.
ST2 IL33 inh = inhibitors of human ST2 (IL1RL1) binding to IL-33 | Q01638 | AID 1259354 | inhibition, % for hits at 17 µM | AlphaLISA ST2-Fc/biotin-IL-33 interaction, 1 h | 78,000 compounds, 2.3% hits; in the data active = inhibition above about 30%
Target sequence (Q01638 whole entry, looked up): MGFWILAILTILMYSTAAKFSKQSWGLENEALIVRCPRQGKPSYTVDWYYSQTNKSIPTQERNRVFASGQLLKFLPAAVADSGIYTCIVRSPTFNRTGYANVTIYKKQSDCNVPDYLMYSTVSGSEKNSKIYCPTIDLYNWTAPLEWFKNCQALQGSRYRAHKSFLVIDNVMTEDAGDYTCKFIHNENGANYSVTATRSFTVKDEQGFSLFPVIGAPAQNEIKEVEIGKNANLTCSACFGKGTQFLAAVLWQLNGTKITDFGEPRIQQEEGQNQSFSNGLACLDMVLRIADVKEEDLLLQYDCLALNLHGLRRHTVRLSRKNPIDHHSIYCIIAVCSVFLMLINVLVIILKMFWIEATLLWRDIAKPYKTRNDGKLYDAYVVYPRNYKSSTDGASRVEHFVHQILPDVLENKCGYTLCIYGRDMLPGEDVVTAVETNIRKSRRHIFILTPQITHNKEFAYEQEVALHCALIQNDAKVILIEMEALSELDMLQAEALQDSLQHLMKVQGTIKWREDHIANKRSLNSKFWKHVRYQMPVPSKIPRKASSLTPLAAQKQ
* marks the source's active call; other numbers are inactive results; i = inactive.

SMILES	ST2 IL33 inh
NC(=NS(=O)(=O)c1cccs1)c1ccccc1	i
Cc1cccc(C2=N/C(=C\c3sccc3C)C(=O)O2)c1	37.0%*
Cc1cccc(C(=O)N2CCN=C2SCc2cccnc2)c1	i
N#Cc1nc(COc2ccc(Cl)cc2)oc1N1CCN(Cc2ccccc2)CC1	57.0%*
COc1ccccc1-n1c(O)c(C=Nc2ccc(C(F)(F)F)cc2)c2ccccc2c1=O	33.0%*
COc1ccc(-n2c(=O)[nH]cc(C(=O)Nc3ccc(F)cc3F)c2=O)cc1	i
Nc1nonc1-c1noc(COc2ccc(Br)cc2)n1	i
O=C1NC(=O)/C(=C\c2ccc(-c3ccc(Cl)c(C(=O)O)c3)o2)S1	i
CCC(CC)C(=O)Nc1ccc(Nc2nc(C)cc(Nc3ccccc3)n2)cc1	i
Cc1cccn2c(=O)c3cc(C(=O)N4CCCCC4C)n(C)c3nc12 (configuration not stated)	i
CCOc1cc2c(cc1OCC)C(c1ccc(Br)cc1)OC(=O)C2 (configuration not stated)	i
O=C(CCS(=O)(=O)c1cccs1)NCc1ccc2c(c1)OCO2	i
O=[N+]([O-])c1ccc(N2CCN(c3ccccc3)CC2)c2ncccc12	32.0%*
Cc1cc(Br)ccc1OCC(=O)Nc1ccccc1[N+](=O)[O-]	i
COc1cc(O)cc(C)c1C(=O)O[C@H]1[C@@H](O)[C@@H](n2ccc(=O)[nH]c2=O)O[C@@H]1CO	i
COc1ccc(Cc2ccc(OC)cc2)cc1	i
CCOc1c(Nc2ccc(F)cc2)c(=O)c1=O	i
CSc1cccc(NC(=O)CSc2nc3ccccc3s2)c1	i
Cc1nc2c3c(-c4ccccc4)nc(N4CCCCC4)nc3nn2c(C)c1CCC(=O)O	i
Cc1cc(C)c(S(=O)(=O)N2CCN(c3cc(-c4ccccc4C)ncn3)CC2)cc1C	i
Cc1cc(C)n(-c2n[nH]c(=O)c3ccccc23)n1	i
Cc1ccc(Nc2nnc(-c3ccc(C)c(S(=O)(=O)NCCO)c3)c3ccccc23)cc1	i
Cc1cccc(Nc2c3c4c(cccc4n(C)c2=O)C(=O)c2ccccc2-3)c1	i
O=C(O)CC1(c2ccccc2)C(=O)c2ccccc2C1=O	i
Nc1nc(COc2ccccc2Cl)nc(N2CCOCC2)n1	i
SMILES	ST2 IL33 inh
Cc1ccc2c(c1)c1c(n2CCC#N)CCN(C)C1	42.0%*
CC(C(=O)N1c2ccccc2C(Nc2ccccc2)CC1C)N1C(=O)c2ccccc2C1=O (configuration not stated)	i
COC(=O)[C@H](Cc1ccc(OC)cc1)NC(=O)[C@H]1CN(C(=O)c2ccc(N(C)C)cc2)CCN1C(=O)c1cccs1	i
CC(=O)Nc1ccc(NC(=O)Nc2ccccc2)cc1	i
COc1ccc(O)c(C=Nc2c(C)n(C)n(-c3ccccc3)c2=O)c1	i
Cc1ccccc1C(=O)Nc1c(-c2ccccc2)nc2ccccn12	i
CCOC(=O)C1CCN(C(=O)c2ccc3nc4ccc(Cl)cc4c(=O)n3c2)CC1	i
CCOc1ccccc1NS(=O)(=O)c1ccc2c(c1)c(=O)n(C)c(=O)n2C	i
O=C(NCCc1cnc2ccccn12)c1cc2n(n1)CCNC2	i
CC12COc3ccccc3C1c1sc(=O)[nH]c1SC2 (configuration not stated)	32.0%*
Cc1cc(NC(=O)c2cc3ccccc3oc2=O)nc2c1c(=O)oc1ccccc12	i
O=C(Nc1cccc(C(F)(F)F)c1)N[C@H]1[C@H](O)[C@@H](N2CCCCC2)[C@@H]2OC[C@H]1O2	i
Oc1oc(-c2ccc(Cl)cc2)nc1C=Nc1ccccc1Br	31.0%*
CC(=O)Nc1ccc(CN2C[C@H](O)C[C@H]2c2nc(CS(=O)(=O)c3ccc(F)cc3)no2)cc1	74.0%*
CCCc1cc(NCC2CNCCOC2)nc(C)n1 (configuration not stated)	i
CCOC(=O)c1nn(Cc2cccc(OC)c2)c2c1CN(C(=O)c1[nH]c(C)cc1C)CC2	i
Cc1cccc(N=C2NC(=O)c3cccc([N+](=O)[O-])c32)c1	i
O=C1CC(Nc2ccc(N3CCOCC3)cc2)C(=O)N1c1ccc2c(c1)OCO2 (configuration not stated)	55.0%*
COc1ccc(C2C(C(=O)Nc3ccccn3)=C(C)NC3=C2C(=O)CC(C)(C)C3)cc1 (configuration not stated)	i
COc1ccc2nc3oc(C(=O)Nc4ccc(F)cc4F)cc3cc2c1	i
CN(c1ccccc1)c1ccc(/C=C/[N+](=O)[O-])cc1	50.0%*
COc1ccc(C2=NN(CN3C(=O)C(=O)c4ccccc43)C(c3ccc(OC)cc3)C2)cc1 (configuration not stated)	36.0%*
O=C(Nc1cccc(S(=O)(=O)c2cccc(NC(=O)c3ccco3)c2)c1)c1ccco1	i
COc1ccccc1NC(=O)C1c2cc(OC)c(OC)cc2C(=O)N(C)C1c1cccs1 (configuration not stated)	i
Cc1cc(C)cc(Oc2coc3cc(OC(=O)C(C)C)ccc3c2=O)c1	i
COc1cccc(/C=C2/C(=O)NN(c3ccc(C)c(Cl)c3)C2=O)c1	i
O=C(NC[C@H]1O[C@@H](CO)[C@@H](O)[C@H]1N1CCN(c2ccccc2)CC1)c1ccc(C(F)(F)F)cc1	i
